This is an account of results in the supplement of paper PMC10849652.

Of roughly 7,900 targets only a part is listed; those with a hit were picked by preference. About 0.6% of all pairs of compound and target were hits. Unmarked numbers belong to inactive results.

Sequence of UniProt Q9BUB5 (Q9BUB5 whole entry, looked up): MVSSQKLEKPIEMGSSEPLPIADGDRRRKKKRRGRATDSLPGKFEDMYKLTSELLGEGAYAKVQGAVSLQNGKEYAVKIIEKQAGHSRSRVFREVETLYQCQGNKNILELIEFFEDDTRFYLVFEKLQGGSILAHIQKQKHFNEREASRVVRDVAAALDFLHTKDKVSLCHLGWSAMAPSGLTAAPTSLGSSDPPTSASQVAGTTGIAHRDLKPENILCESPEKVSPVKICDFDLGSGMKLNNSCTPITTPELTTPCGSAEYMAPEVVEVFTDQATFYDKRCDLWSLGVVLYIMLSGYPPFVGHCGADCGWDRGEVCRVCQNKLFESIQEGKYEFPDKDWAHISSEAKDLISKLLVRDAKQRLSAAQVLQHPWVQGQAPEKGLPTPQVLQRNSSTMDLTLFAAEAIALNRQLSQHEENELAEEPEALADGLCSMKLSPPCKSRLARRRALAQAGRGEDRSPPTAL
Sequence of UniProt Q9Y2A7 (Q9Y2A7 whole entry, looked up): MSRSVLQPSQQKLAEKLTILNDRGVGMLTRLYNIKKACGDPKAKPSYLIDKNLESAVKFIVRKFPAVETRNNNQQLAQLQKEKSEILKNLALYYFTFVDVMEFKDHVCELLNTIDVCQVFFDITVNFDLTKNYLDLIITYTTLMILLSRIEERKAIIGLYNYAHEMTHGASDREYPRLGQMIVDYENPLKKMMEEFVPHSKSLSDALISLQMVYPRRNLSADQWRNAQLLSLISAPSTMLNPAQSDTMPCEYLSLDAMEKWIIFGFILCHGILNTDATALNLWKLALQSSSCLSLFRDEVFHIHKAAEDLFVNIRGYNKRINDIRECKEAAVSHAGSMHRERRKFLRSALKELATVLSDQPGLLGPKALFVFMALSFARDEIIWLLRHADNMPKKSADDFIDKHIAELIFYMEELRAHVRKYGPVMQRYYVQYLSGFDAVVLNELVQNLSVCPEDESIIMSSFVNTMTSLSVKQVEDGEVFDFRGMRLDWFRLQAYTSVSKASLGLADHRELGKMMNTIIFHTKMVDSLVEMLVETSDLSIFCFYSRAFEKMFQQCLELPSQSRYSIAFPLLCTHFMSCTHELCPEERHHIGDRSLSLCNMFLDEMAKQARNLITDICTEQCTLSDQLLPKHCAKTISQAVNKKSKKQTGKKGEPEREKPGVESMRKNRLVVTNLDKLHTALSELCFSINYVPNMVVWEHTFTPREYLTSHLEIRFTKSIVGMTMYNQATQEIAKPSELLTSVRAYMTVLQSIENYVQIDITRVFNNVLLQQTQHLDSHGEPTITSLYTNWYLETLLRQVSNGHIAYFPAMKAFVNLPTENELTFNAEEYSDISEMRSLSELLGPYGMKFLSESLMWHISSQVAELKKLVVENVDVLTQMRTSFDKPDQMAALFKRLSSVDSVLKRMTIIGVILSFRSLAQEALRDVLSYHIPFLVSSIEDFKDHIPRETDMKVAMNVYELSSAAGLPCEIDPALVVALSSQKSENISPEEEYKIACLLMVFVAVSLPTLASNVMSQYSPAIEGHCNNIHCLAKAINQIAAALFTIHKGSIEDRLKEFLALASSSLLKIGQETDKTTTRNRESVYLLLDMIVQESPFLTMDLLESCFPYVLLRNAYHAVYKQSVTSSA
Sequence of UniProt Q96MF7 (Q96MF7 whole entry, looked up): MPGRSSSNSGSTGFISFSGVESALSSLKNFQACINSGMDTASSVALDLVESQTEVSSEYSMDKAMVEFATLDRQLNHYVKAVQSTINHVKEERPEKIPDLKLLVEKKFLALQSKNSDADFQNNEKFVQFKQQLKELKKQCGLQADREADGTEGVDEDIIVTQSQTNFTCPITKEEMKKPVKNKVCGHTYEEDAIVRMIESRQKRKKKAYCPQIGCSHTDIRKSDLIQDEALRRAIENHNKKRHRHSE
Sequence of UniProt Q9BPX3 (Q9BPX3 whole entry, looked up): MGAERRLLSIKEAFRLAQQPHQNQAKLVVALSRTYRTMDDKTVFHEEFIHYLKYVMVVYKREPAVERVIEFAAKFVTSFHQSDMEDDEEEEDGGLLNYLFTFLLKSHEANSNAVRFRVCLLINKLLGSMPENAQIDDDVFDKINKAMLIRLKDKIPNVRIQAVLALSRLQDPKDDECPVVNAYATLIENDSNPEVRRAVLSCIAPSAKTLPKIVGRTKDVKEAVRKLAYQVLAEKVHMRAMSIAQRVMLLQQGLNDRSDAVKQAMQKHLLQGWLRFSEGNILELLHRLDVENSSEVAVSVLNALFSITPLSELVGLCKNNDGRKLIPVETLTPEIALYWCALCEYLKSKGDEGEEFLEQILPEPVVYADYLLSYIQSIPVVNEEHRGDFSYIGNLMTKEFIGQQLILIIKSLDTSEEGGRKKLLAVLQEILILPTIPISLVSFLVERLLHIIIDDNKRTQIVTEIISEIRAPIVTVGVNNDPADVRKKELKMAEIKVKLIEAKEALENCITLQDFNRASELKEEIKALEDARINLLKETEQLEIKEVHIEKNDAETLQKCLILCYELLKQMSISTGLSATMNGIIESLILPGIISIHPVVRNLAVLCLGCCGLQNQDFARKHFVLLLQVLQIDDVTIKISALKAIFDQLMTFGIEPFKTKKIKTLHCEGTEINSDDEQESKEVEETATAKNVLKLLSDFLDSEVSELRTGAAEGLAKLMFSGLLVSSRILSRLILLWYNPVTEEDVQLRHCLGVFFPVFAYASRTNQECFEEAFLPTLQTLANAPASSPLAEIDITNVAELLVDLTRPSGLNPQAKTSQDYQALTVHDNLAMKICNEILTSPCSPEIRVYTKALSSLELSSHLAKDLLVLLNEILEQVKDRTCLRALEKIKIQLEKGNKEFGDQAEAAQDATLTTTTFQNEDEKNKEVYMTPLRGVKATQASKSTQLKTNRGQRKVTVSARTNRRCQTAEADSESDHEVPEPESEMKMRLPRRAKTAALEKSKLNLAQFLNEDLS
Sequence of UniProt Q96DE0 (Q96DE0 whole entry, looked up): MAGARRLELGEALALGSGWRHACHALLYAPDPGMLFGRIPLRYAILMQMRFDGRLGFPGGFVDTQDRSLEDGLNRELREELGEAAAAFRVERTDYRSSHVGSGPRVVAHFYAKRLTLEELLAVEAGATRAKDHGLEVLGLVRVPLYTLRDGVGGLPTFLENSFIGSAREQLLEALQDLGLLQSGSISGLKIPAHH
Sequence of UniProt Q9BZF1 (Q9BZF1 whole entry, looked up): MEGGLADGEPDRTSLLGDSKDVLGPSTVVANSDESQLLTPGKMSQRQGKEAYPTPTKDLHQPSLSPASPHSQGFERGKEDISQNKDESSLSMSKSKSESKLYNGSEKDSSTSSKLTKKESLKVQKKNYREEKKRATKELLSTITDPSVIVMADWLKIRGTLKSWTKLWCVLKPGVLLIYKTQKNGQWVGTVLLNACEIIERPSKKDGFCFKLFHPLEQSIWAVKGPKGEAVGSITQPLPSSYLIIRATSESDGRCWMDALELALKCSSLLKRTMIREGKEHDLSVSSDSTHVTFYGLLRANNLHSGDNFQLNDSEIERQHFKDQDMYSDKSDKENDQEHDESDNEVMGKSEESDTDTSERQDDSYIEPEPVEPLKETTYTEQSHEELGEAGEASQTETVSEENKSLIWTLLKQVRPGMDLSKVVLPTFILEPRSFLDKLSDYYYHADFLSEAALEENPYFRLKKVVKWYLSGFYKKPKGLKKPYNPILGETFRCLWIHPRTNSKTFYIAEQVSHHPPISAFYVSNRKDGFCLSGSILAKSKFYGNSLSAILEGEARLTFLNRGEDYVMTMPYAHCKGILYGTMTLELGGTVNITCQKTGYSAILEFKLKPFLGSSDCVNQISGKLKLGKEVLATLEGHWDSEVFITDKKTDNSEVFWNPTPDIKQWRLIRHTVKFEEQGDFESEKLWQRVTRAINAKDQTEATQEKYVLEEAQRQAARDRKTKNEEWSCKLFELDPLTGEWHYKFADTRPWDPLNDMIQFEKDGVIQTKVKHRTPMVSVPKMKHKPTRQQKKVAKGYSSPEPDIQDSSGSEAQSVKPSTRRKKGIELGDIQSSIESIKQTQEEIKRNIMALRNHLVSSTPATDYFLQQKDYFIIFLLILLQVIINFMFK
Sequence of UniProt O00566 (O00566 whole entry, looked up): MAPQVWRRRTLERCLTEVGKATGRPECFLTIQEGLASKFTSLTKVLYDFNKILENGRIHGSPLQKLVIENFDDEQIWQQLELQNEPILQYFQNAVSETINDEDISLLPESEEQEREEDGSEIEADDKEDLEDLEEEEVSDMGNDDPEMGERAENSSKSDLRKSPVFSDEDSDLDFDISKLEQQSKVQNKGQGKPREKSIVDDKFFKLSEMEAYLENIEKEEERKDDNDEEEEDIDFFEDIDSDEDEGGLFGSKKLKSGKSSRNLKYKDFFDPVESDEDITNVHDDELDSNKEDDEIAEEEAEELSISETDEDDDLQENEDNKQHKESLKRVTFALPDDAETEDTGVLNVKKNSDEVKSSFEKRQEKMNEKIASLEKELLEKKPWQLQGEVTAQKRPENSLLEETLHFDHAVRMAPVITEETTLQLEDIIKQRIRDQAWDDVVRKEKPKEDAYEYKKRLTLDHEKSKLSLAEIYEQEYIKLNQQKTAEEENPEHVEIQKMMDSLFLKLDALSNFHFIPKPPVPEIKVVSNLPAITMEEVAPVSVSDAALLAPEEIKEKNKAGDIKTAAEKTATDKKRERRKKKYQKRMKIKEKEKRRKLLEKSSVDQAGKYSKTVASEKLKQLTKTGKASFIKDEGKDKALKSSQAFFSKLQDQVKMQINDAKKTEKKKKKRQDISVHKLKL
Sequence of UniProt Q9NRP0 (Q9NRP0 whole entry, looked up): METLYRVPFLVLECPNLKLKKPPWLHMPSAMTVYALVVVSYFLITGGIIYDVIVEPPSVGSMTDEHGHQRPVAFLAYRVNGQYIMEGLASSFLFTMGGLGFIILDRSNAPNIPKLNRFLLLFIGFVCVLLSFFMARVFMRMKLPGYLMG
Sequence of UniProt Q9BWT6 (Q9BWT6 whole entry, looked up): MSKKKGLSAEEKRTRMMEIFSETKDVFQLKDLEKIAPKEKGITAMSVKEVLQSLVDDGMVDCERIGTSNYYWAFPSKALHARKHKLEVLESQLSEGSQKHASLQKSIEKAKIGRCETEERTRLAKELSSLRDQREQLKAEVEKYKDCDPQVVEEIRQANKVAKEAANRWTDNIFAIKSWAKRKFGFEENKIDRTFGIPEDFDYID

Compound in the first experiment: Cn1cc(-c2ccc3c(c2)CCN3C(=O)Cc2cccc(C(F)(F)F)c2)c2c(N)ncnc21
The experiment in a line: log2 fold change, soluble protein after heating vs DMSO (PISA); higher = thermal stabilisation; K562 cells, 10 uM, 30 min; active = over 0.2 and 3.5 SD of the protein, either way, in both replicates (recomputed). Summed up:
(§1)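 K562 cells (2×10^6 cells/mL) were treated with 10 μM compound for 30 min, and aliquots were heated for 3 min over 48°C-58°C. Pooled aliquots were extracted in PBS with 0.5% NP-40 at 4°C, and the supernatant after 21,000xg for 90 min was measured by TMTpro 16plex LC-MS/MS with channel sums equalised. Reported thermal stability, relative to control samples and from duplicates, is a log2 fold change.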
As to NECTIN2 (UniProt Q92692), the log2 fold change was 0.096.

Turning to NCAPH (UniProt Q15003), the log2 fold change is -0.057.

As for OSBPL8 (UniProt Q9BZF1), the log2 fold change was -0.225.

For the target MPHOSPH10 (UniProt O00566), the log2 fold change was -0.259.

On to MTHFD1, A0A384N5Y3, for which the log2 fold change is 0.087.

With OXA1L (UniProt Q15070), the log2 fold change is 0.013.

Consider NPC1 (UniProt O15118), for which the log2 fold change is 0.004.

Turning to MYO19 (UniProt Q96H55), the log2 fold change was -0.099.

For NCKAP1 isoform 2 (UniProt Q9Y2A7), the log2 fold change is 0.04.

Take NSMCE4A (UniProt Q9NXX6): the log2 fold change was 0.025.

Take MSTO1 (UniProt Q9BUK6): the log2 fold change is 0.064.

On to MUL1 (UniProt Q969V5), for which the log2 fold change is 0.036.

MKNK1 (UniProt Q9BUB5): the log2 fold change was 0.117.

With NDUFS4 (UniProt O43181), the log2 fold change was 0.025.

Take NUCKS1 (UniProt Q9H1E3): the log2 fold change is 0.005.

For MSH3 (UniProt P20585), the log2 fold change is -0.032.

Regarding NMU (UniProt P48645), the log2 fold change was -0.394.

With OSTC (UniProt Q9NRP0), the log2 fold change was 0.057.

Turning to NDUFB8 (UniProt O95169), the log2 fold change was -0.08.

NFX1 (UniProt Q12986): the log2 fold change is 0.07.

Turning to ORC5 (UniProt O43913), the log2 fold change was 0.067.

As for NUDT16 (UniProt Q96DE0), the log2 fold change is 0.107.

For the target MRPL50 (UniProt Q8N5N7), the log2 fold change is 0.022.

For NOSIP (UniProt Q9Y314), the log2 fold change was -0.063.

For NSMCE2 (UniProt Q96MF7), the log2 fold change was 0.016.

As for NA, A0A096LPI6, the log2 fold change was -0.003.

As for MRPS35 (UniProt P82673), the log2 fold change was -0.039.

Turning to NA, A0A2R8Y3M9, the log2 fold change is 0.503.

For MND1 (UniProt Q9BWT6), the log2 fold change was -0.056.

For the target NOL11 (UniProt Q9H8H0), the log2 fold change is -0.006.

Take NCAPG (UniProt Q9BPX3): the log2 fold change was -0.016.

As for OTUD4 (UniProt Q01804), the log2 fold change was -0.082.

For the target MTFR1L (UniProt Q9H019), the log2 fold change is 0.07.

NFYC (UniProt Q13952): the log2 fold change is 0.014.

Consider MXRA7 (UniProt P84157), for which the log2 fold change was 0.03.

Consider MRPS27 isoform 2 (UniProt Q92552), for which the log2 fold change is 0.022.

Turning to NCL (UniProt P19338), the log2 fold change was -0.445.

Regarding NPEPPS (UniProt P55786), the log2 fold change is 0.085.

Compound in the next experiment: Cn1cc(-c2ccc3nnc(C(F)(F)c4ccc5ncccc5c4)n3n2)cn1
The description is as above. Summed up: as §1
For the target NECTIN2 (UniProt Q92692), the log2 fold change was 0.009.

Take NCAPH (UniProt Q15003): the log2 fold change is 0.019.

For the target OSBPL8 (UniProt Q9BZF1), the log2 fold change was -0.093.

Turning to MPHOSPH10 (UniProt O00566), the log2 fold change was -0.001.

Take MTHFD1, A0A384N5Y3: the log2 fold change was -0.008.

Regarding OXA1L (UniProt Q15070), the log2 fold change was 0.038.

For NPC1 (UniProt O15118), the log2 fold change is 0.012.

As for MYO19 (UniProt Q96H55), the log2 fold change was -0.069.

With NCKAP1 isoform 2 (UniProt Q9Y2A7), the log2 fold change is -0.004.

In the case of NSMCE4A (UniProt Q9NXX6), the log2 fold change is -0.131.

With MSTO1 (UniProt Q9BUK6), the log2 fold change was 0.037.

With MUL1 (UniProt Q969V5), the log2 fold change was 0.016.

For the target MKNK1 (UniProt Q9BUB5), the log2 fold change is -0.183.

Turning to NDUFS4 (UniProt O43181), the log2 fold change is -0.049.

For NUCKS1 (UniProt Q9H1E3), the log2 fold change was 0.055.

Turning to MSH3 (UniProt P20585), the log2 fold change was 0.009.

Turning to NMU (UniProt P48645), the log2 fold change is -0.11.

Consider OSTC (UniProt Q9NRP0), for which the log2 fold change is 0.069.

Consider NDUFB8 (UniProt O95169), for which the log2 fold change was 0.154.

In the case of NFX1 (UniProt Q12986), the log2 fold change was -0.15.

For the target ORC5 (UniProt O43913), the log2 fold change is 0.044.

Regarding NUDT16 (UniProt Q96DE0), the log2 fold change was 0.019.

Turning to MRPL50 (UniProt Q8N5N7), the log2 fold change is 0.117.

As for NOSIP (UniProt Q9Y314), the log2 fold change was -0.111.

For NSMCE2 (UniProt Q96MF7), the log2 fold change was -0.104.

Take NA, A0A096LPI6: the log2 fold change is -0.028.

As to MRPS35 (UniProt P82673), the log2 fold change was 0.017.

For NA, A0A2R8Y3M9, the log2 fold change is -0.117.

Turning to MND1 (UniProt Q9BWT6), the log2 fold change is -0.132.

With NOL11 (UniProt Q9H8H0), the log2 fold change is 0.001.

For NCAPG (UniProt Q9BPX3), the log2 fold change was 0.012.

With OTUD4 (UniProt Q01804), the log2 fold change is -0.09.

MTFR1L (UniProt Q9H019): the log2 fold change is 0.001.

Regarding NFYC (UniProt Q13952), the log2 fold change is 0.048.

Regarding MXRA7 (UniProt P84157), the log2 fold change is -0.042.

Regarding MRPS27 isoform 2 (UniProt Q92552), the log2 fold change was 0.033.

For the target NCL (UniProt P19338), the log2 fold change is -0.237.

For NPEPPS (UniProt P55786), the log2 fold change is 0.02.
